Assay results reported in PubChem BioAssay AID624465 (National Center for Advancing Translational Sciences (NCATS), 2012).
About 300 (0.083%) of roughly 360,000 compounds were called active. The sample as a whole holds a higher share of actives than the screen did. Unmarked numbers belong to inactive results. Rule as the data show it: active = activation above about 40%; inconclusive = between about 15% and that limit; inactive = weaker than that.

The molecules below were run against D(2) dopamine receptor (Homo sapiens) (UniProt P14416) (assay: Beta-Arrestin HTS for Positive Allosteric Modulators of the Human D2 Dopamine Receptor: Agonists). Conditions: DiscoveRx PathHunter D2 beta-arrestin, luminescence, 90 min; active compounds read high; 100% = 57 uM dopamine signal.
D(2) dopamine receptor (Homo sapiens), sequence (P14416 whole entry, looked up): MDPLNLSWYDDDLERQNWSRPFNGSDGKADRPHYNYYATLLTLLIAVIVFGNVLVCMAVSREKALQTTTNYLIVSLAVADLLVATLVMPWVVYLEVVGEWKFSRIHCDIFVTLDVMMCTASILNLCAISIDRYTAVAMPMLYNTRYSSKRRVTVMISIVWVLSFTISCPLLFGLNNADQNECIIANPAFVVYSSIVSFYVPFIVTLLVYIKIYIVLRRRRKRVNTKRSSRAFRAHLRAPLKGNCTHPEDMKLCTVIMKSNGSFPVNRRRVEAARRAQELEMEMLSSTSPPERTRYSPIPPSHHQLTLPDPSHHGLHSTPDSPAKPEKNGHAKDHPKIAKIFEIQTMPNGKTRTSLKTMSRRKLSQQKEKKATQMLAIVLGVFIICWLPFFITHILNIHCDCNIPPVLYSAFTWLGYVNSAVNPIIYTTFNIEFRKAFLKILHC
Text: There is great interest in identifying small molecule ligands for G-protein coupled receptors (GPCRs) as nearly 50% of all FDA-approved drugs target these important receptor proteins. […] Amongst the dopamine receptors (DARs), the D2 is arguably one of the most validated drug targets in neurology and psychiatry. For instance, all receptor-based antiparkinsonian drugs primarily work via stimulating the D2 DAR, whereas all FDA-approved antipsychotic agents are antagonists of this receptor. The D2 DAR is also therapeutically targeted in other disorders such as restless legs syndrome, tardive dyskinesia, Tourette's syndrome, and hyperprolactinemia.
To this end, a miniaturized qHTS screen was developed to be screened against the Molecular Libraries Small Molecule Repository (MLSMR). This assay seeks to identify agonists against the D2 DAR.
NIH Molecular Libraries Probe Production Network [MLPCN]
NIH Chemical Genomics Center [NCGC]
PI Name: David Sibley, National Institutes of Neurological Disorders and Stroke
DiscoveRx D2 cells were thawed from frozen stock and seeded at 2,100 cells/ 3 uL/well media (DiscoveRx Plating Reagent 2) with MultiDrop Combi dispenser (Thermo Scientific, Logan, UT) onto white tissue culture treated 1536-well Aurora plates (Brooks Automation, Chelmsford, MA) and allowed to attach overnight at 37 deg C, 5% CO2. Next, 23 nL/well of compound solutions in DMSO were added with a pintool transfer (Kalypsis, San Diego, CA). As the positive control, 1 uL/well dopamine (EC100, 57 uM final concentration) diluted in buffer (HBSS + 10 mM HEPES + SMB + 0.1% Tween-20) was dispensed to 1 column of each plate. The rest of the plate was dispensed with buffer only, 1 uL/well as well. The cells were stimulated by compounds or dopamine control for 90 minutes at 37 deg C, 5% CO2, after which 1.5 ul/well of DiscoveRx detection reagent was added with BioRAPTR FRD dispenser. The detection reagent was prepared by mixing of Galacton Star Substrate, Emerald II solution and PathHunter buffer (supplied by the assay kit) together at 1:5:19 proportion accordingly just prior to dispensing. The plates were incubated at ambient temperature for 1 hour and then the luminescent signal was read on ViewLux plate reader (PerkinElmer, Waltham, MA).

Row | Compound | activation
1 | Cc1cc(C)nc(N2C(=O)CC(Cc3ccccc3)C2=O)n1 (centres undefined) | -1.43%
2 | Nc1cc2c(cc1Br)-c1ccc(F)cc1C2=O | 0.435%
3 | O=C(CSc1nnc2n1CCCN2)c1ccccc1 | 1.27%
4 | CN(C)C(=O)c1nc2ccc(Cl)cn2c1CN1CCN(c2ncccn2)CC1 | -28.2%
5 | Cc1ccc(-c2csc(C(C#N)=C(O)CN3CCN(C(=O)c4ccco4)CC3)n2)cc1 | 9.93%
6 | CC(=O)Nc1cccc(/C(C)=N/NC(=O)c2c(-c3ccccc3Cl)noc2C)c1 | -0.376%
7 | COc1ccc(S(=O)(=O)N(C)C[C@@H]2Oc3ccc(NS(=O)(=O)c4cn(C)cn4)cc3C(=O)N([C@@H](C)CO)C[C@@H]2C)cc1 | -2%
8 | Cc1cc(C)n2nc(C(=O)N3CCN(Cc4ccc5c(c4)OCO5)CC3)nc2n1 | 10.2%
9 | COc1ccc(-c2cc(C(=O)N3CCN(Cc4ccc5c(c4)OCO5)CC3)on2)cc1OC | -0.403%
10 | C/C(=N\NC(=O)c1ccc(CSc2nc(C)cc(C)n2)cc1)C1CCCCC1 | 2.32%
11 | CCOc1cc(CN2CCCC(CO)(Cc3ccc(F)cc3F)C2)ccc1OC (centres undefined) | -5.13%
12 | CC(NC(=O)CNC(=O)Cc1cccc2ccccc12)c1ccc(S(N)(=O)=O)cc1 (centres undefined) | -2.38%
13 | CCOc1ccc(CC(=O)NCCS(=O)(=O)N2CCN(c3ccccc3)CC2)cc1 | 0.195%
14 | CCNC(=O)Nc1ccc(S(=O)(=O)Nc2cnc(C)nc2C)cc1 | -5.47%
15 | Cc1ccc(Cl)cc1NC(=O)C1CCN(S(C)(=O)=O)CC1 | -3.51%
16 | O=C(NNS(=O)(=O)c1ccc(F)cc1)C1CCCCC1 | -2.79%
17 | CCOC(=O)C(NS(=O)(=O)c1ccc(C)cc1)(C(F)(F)F)P(=O)(OCC(C)C)OCC(C)C (centres undefined) | -3.61%
18 | CCOc1ccc(CN2CCC(n3nccc3NC(=O)C3CC3)CC2)cc1CO | 4.34%
19 | CCC(=O)c1c[nH]c(C(=O)NCC2CCCO2)c1 (centres undefined) | -0.182%
20 | CCc1ccc(OCC(=O)OC(C)C(=O)NC2CC2)cc1 (centres undefined) | -2.44%
21 | CC1=C(C(=O)Nc2cccc(C(=O)NCC(C)c3ccccc3)c2)SCCO1 (centres undefined) | 2.99%
22 | COc1ccc([N+](=O)[O-])cc1NC(=O)c1ccc(N(Cc2ccccc2C)S(C)(=O)=O)cc1 | 1.42%

Row | Compound | activation
23 | COc1ccc(C(=O)NNC(=O)c2cnccn2)cc1[N+](=O)[O-] | 4.81%
24 | CCC(C(=O)NC1CCCCC1)N(C(=O)c1snc(C(N)=O)c1N)c1ccc(OC)cc1OC (centres undefined) | -1.51%
25 | CN(CC(=O)NC1CCCCC1)S(=O)(=O)c1cccc2cccnc12 | -4.91%
26 | CCCC(=O)N1CCC1(C)C(=O)NS(=O)(=O)c1ccc(Cl)cc1 (centres undefined) | -2.87%
27 | CC1=CC=CN2C1=NC(=O)CC2(C)C(=O)N(CC(=O)NC1CCCC1)c1ccccc1C (centres undefined) | 4.24%
28 | COc1cc(C(=O)Nc2cc(C(F)(F)F)ccc2N2CCOCC2)ccc1O | -0.449%
29 | CCCCN1C(=O)C(=O)N(CC(=O)Nc2cccc(C(C)=O)c2)C1=O | -3.6%
30 | COc1ccc(C(C)(O)c2nc(-c3ccc(C)c(C)c3)cs2)cc1 (centres undefined) | 0.66%
31 | Oc1ccccc1CNc1ncc(Br)cc1Br | 0.262%
32 | O=C(NC1CC2CCCC(C1)N2C(=O)N1CCCCC1)C1CCCCC1 (centres undefined) | -2.68%
33 | CC(NCc1ccccc1OC1CCCC1)c1ccccc1 (centres undefined) | -2.1%
34 | CCn1cc(CNC(=O)c2cc([N+](=O)[O-])c(C)c([N+](=O)[O-])c2)cn1 | 1.34%
35 | C/C(=N\Nc1cccc(C(=O)O)c1)c1ccc2c(c1)Nc1ccccc1S2 | 41.5% (active)
36 | Cc1ccc(C(=O)NC2CCCC(C)C2C)cc1S(=O)(=O)N1CCCCC1 (centres undefined) | -2.55%
37 | O=C(Cn1c(-c2ccc(Cl)cc2)noc1=O)N1CCN(c2ccccc2F)CC1 | 3.21%
38 | COc1cccc(-c2cnc3c(NC(C)=O)cc(-c4cc(F)ccc4OC)cn23)c1 | 2.15%
39 | CC(=O)NC1(c2ccc(F)cc2)CCN(C(=O)c2c(F)cccc2F)CC1 | -4.03%
40 | CCC(C)(C)n1nnnc1CN1CCN(c2nc3ccc(C)cc3cc2C#N)CC1 | -5.17%
41 | CCOc1ccc(Nc2nc(Cc3nnc(SCC(=O)c4ccc(C)cc4)o3)cs2)cc1 | 0.605%
42 | O=c1onc(-c2c(F)cccc2F)n1-c1ccccc1Cl | 58.1% (active)
43 | Cc1ccc(C(=O)O/N=C(\N)c2ccccn2)cc1Cl | 5.09%
44 | CCCNC(=O)c1cc(C2CCCCN2C(=O)OC)on1 (centres undefined) | -5.6%
